# Laboratory results taken from PubChem BioAssay (NCATS).
# Results filed as inconclusive are left out. A call without a number means that no potency is given here. Values without a mark were called inactive. The source made the active and inactive calls. The call rests on the fitted dose curve; in most records, active means well fitted cell-killing curve with a large enough effect; inconclusive means small, poorly fitted or top-dose-only effect, or effect the other way; inactive means no such curve, though single readings can be large or run the other way.
# How the values were obtained:
# [1] = Quantitative High-Throughput drug screen in 47 multiple myeloma cell lines against the NCATS MIPE library collection: MM1R_ATCC cell viability assay (AID 1918981); further: nearly all actives have a fitted effect of over 35% in size; further: potency means the concentration at half of the fitted maximal effect
# Procedure, shortened: (§1)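 ATP-based CellTiter-Glo luminescence after 48 h drug exposure (37 °C, 5% CO2) of 500 myeloma cells per well. DMSO-only wells set 100% viability, media-only wells 0%; MIPE 4.0 library added by pin tool.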
# [2] = Quantitative High-Throughput drug screen in 47 multiple myeloma cell lines against the NCATS MIPE library collection: OCIMY5_PLB cell viability assay (AID 1918988); further: potency means the concentration at half of the fitted maximal effect; nearly all actives have a fitted effect of over 65% in size
# Procedure, shortened: as §1
# [3] = Quantitative High-Throughput drug screen in 47 multiple myeloma cell lines against the NCATS MIPE library collection: OPM1_PLB cell viability assay (AID 1918989); further: nearly all actives have a fitted effect of over 40% in size; further: potency means the concentration at half of the fitted maximal effect
# Procedure, shortened: as §1
# [4] = Quantitative High-Throughput drug screen in 47 multiple myeloma cell lines against the NCATS MIPE library collection: U266_ATCC cell viability assay (AID 1919864); further: nearly all actives have a fitted effect of over 35% in size; further: potency means the concentration at half of the fitted maximal effect
# Procedure, shortened: as §1
# [5] = Quantitative High-Throughput drug screen in 47 multiple myeloma cell lines against the NCATS MIPE library collection: XG1_PLB cell viability assay (AID 1919866); further: nearly all actives have a fitted effect of over 35% in size
# Procedure, shortened: as §1
# [6] = Quantitative High-Throughput drug screen in 47 multiple myeloma cell lines against the NCATS MIPE library collection: PE2_PLB cell viability assay (AID 1919869); further: nearly all actives have a fitted effect of over 35% in size; further: potency means the concentration at half of the fitted maximal effect
# Procedure, shortened: as §1
# [7] = Quantitative High-Throughput drug screen in 47 multiple myeloma cell lines against the NCATS MIPE library collection: RPMI8226_ATCC cell viability assay (AID 1919871); further: nearly all actives have a fitted effect of over 30% in size
# Procedure, shortened: as §1
# [8] = Quantitative High-Throughput drug screen in 47 multiple myeloma cell lines against the NCATS MIPE library collection: KMS11_JCRBsus cell viability assay (AID 1919873); further: nearly all actives have a fitted effect of over 50% in size
# Procedure, shortened: as §1
# [9] = Quantitative High-Throughput drug screen in 47 multiple myeloma cell lines against the NCATS MIPE library collection: LP1_DSMZ cell viability assay (AID 1918982); further: nearly all actives have a fitted effect of over 35% in size
# Procedure, shortened: as §1
# [10] = Quantitative High-Throughput drug screen in 47 multiple myeloma cell lines against the NCATS MIPE library collection: KMS28PE_JCRB cell viability assay (AID 1918983); further: nearly all actives have a fitted effect of over 35% in size; further: potency means the concentration at half of the fitted maximal effect
# Procedure, shortened: as §1
# [11] = Quantitative High-Throughput drug screen in 47 multiple myeloma cell lines against the NCATS MIPE library collection: SKMM1_PLB cell viability assay (AID 1919863); details: SKMM1 myeloma viability, CellTiter-Glo ATP, 48 h; viability: active compounds read low; further: nearly all actives have a fitted effect of over 35% in size; further: potency means the concentration at half of the fitted maximal effect
# Procedure, shortened: as §1
# [12] = Quantitative High-Throughput drug screen in 47 multiple myeloma cell lines against the NCATS MIPE library collection: XG6_PLB cell viability assay (AID 1919865); further: nearly all actives have a fitted effect of over 40% in size; further: potency means the concentration at half of the fitted maximal effect
# Procedure, shortened: as §1
# [13] = Quantitative High-Throughput drug screen in 47 multiple myeloma cell lines against the NCATS MIPE library collection: UTMC2_PLB cell viability assay (AID 1919868); details: CellTiter-Glo ATP luminescence, 48 h; viability (% of DMSO control): at 45.8 µM (top of the series); further: nearly all actives have a fitted effect of over 55% in size; further: potency means the concentration at half of the fitted maximal effect
# Procedure, shortened: as §1
# [14] = Quantitative High-Throughput drug screen in 47 multiple myeloma cell lines against the NCATS MIPE library collection: OPM2_DSMZ cell viability assay (AID 1919872); further: nearly all actives have a fitted effect of over 30% in size
# Procedure, shortened: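 Relative luminescence from CellTiter-Glo served as the viability signal, referenced to DMSO-treated (100%) and cell-free medium (0%) controls. Treatment lasted 48 hours at 37C with 500 cells per well.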
# [15] = Quantitative High-Throughput drug screen in 47 multiple myeloma cell lines against the NCATS MIPE library collection: KMS28BM_JCRB cell viability assay (AID 1919874); further: nearly all actives have a fitted effect of over 35% in size; further: potency means the concentration at half of the fitted maximal effect
# Procedure, shortened: as §1
# [16] = Quantitative High-Throughput drug screen in 47 multiple myeloma cell lines against the NCATS MIPE library collection: OCIMY7_PLB cell viability assay (AID 1918987); details: OCI-MY7 myeloma viability, CellTiter-Glo ATP, 48 h; viability (% of DMSO): at 45.8 µM (top of the series); further: nearly all actives have a fitted effect of over 65% in size; further: potency means the concentration at half of the fitted maximal effect
# Procedure, shortened: as §1
# [17] = Quantitative High-Throughput drug screen in 47 multiple myeloma cell lines against the NCATS MIPE library collection: VP6_DJ cell viability assay (AID 1919867); further: potency means the concentration at half of the fitted maximal effect; nearly all actives have a fitted effect of over 40% in size
# Procedure, shortened: as §1
# [18] = Quantitative High-Throughput drug screen in 47 multiple myeloma cell lines against the NCATS MIPE library collection: PCM6_Riken cell viability assay (AID 1919870); further: nearly all actives have a fitted effect of over 30% in size; further: potency means the concentration at half of the fitted maximal effect
# Procedure, shortened: as §1
Structure (SMILES),Potency [1],Potency [2],Potency [3],Potency [4],Potency [5],Potency [6],Potency [7],Potency [8],Potency [9],Potency [10],Potency [11],Potency [12],Potency [13],Potency [14],Potency [15],Potency [16],Potency [17],Potency [18],viability [11] [%]
CCNC(=O)[C@H]1O[C@@H](n2cnc3c(N)nc(NCCc4ccc(CCC(=O)O)cc4)nc32)[C@H](O)[C@H]1O,0.0526 µM (active),0.0662 µM (active),inactive,0.118 µM (active),inactive,0.0469 µM (active),inactive,inactive,–,–,–,–,–,–,–,–,–,–,–
Cc1cc2nc3c(=O)[nH]c(=O)nc-3n(CC(O)C(O)C(O)CO)c2cc1C (stereo not drawn),–,–,18.7 µM (active),–,–,inactive,–,inactive,inactive,0.0833 µM (active),20.9 µM (active),7.43 µM (active),inactive,inactive,5.9 µM (active),–,–,–,–
COc1ccc(-c2oc3c(CC=C(C)C)c(O)cc(O)c3c(=O)c2O)cc1,20.9 µM (active),14.8 µM (active),inactive,16.6 µM (active),–,inactive,–,inactive,–,–,20.9 µM (active),6.62 µM (active),–,inactive,3.72 µM (active),5.9 µM (active),5.26 µM (active),7.43 µM (active),–
C=CC[N+]1([C@H]2C[C@H]3[C@@H]4CC[C@H]5C[C@H](O)[C@@H](N6CCOCC6)C[C@]5(C)[C@@H]4CC[C@]3(C)[C@H]2OC(C)=O)CCCC1,inactive,–,inactive,inactive,inactive,inactive,–,inactive,–,–,–,inactive,inactive,inactive,inactive,–,–,inactive,–
NC(=O)c1ncn([C@@H]2O[C@H](CO)[C@@H](O)[C@@H]2O)n1,–,–,inactive,–,inactive,inactive,inactive,inactive,inactive,inactive,–,inactive,–,inactive,–,inactive,–,inactive,–
O=c1cc(-c2ccc(O)c(O)c2)oc2cc(O)cc(O)c12,inactive,–,–,–,–,–,inactive,inactive,–,–,–,14.8 µM (active),–,–,inactive,–,11.8 µM (active),inactive,–
N#Cc1c(N(CC(=O)O)CC(=O)O)sc(C(=O)O)c1CC(=O)O,–,–,–,–,–,14.8 µM (active),–,–,inactive,inactive,–,–,23.5 µM (active),inactive,inactive,8.33 µM (active),–,–,102
